Experimental data published in article PMC8384837, “Expanding the binding specificity for RNA recognition by a PUF domain”.

Legend:
Assay in all cases: yeast three-hybrid, YBZ-1, SC-Leu-His + 0.5 mM 3-AT, 4 days
Settings in all cases: tags: N-Gal4 AD-HA kept; label: inside an RPR1-promoter hybrid RNA with tandem MS2 sites; ssRNA
PUM1 PUF domain R1-GIR = PUM1 PUF domain R1-GIR (Homo sapiens, UniProt Q14671 828-1176, S863G;R864I;Q867R)
Outline: (§1)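 Pumilio-1 PUF domain libraries, randomized at the three base-contacting residues of each repeat, were co-expressed with matching RNA elements from a centromeric plasmid in strain YBZ-1, which carries a LexA–MS2 coat fusion and a HIS3 reporter. Transformants grew for four days on SC-Leu (input) or on SC-Leu-His + 0.5 mM 3-AT (selection), and the repeat regions were PCR-amplified and Illumina-sequenced. The interaction score is the log change in variant frequency from input to selection. That logarithm is base 2, with a pseudocount of 1 where a variant was absent.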

PUM1 PUF domain R8-VWP = PUM1 PUF domain R8-VWP (Homo sapiens, UniProt Q14671 828-1176, N1122V;Y1123W;Q1126P)
Outline: as §1

PUM1 PUF domain R3-PWW = PUM1 PUF domain R3-PWW (Homo sapiens, UniProt Q14671 828-1176, C935P;R936W;Q939W)
Outline: as §1

PUM1 PUF domain R5-RKS = PUM1 PUF domain R5-RKS (Homo sapiens, UniProt Q14671 828-1176, C1007R;R1008K;Q1011S)
Outline: as §1

PUM1 PUF domain R6-AFL = target: T1, PUM1 PUF domain R6-AFL (Homo sapiens, UniProt Q14671 828-1176, N1043A;Y1044F;Q1047L)
T1 sequence: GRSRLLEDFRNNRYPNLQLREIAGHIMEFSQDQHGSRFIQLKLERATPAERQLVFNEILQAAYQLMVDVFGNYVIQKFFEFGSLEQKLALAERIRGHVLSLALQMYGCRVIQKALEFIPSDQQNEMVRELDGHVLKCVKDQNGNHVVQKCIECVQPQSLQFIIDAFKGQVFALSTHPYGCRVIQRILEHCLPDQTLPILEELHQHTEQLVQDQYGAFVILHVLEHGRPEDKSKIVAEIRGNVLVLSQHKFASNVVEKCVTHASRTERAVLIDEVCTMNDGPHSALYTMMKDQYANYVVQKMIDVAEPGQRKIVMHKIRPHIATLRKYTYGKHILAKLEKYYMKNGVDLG
Outline: as §1

PUM1 PUF domain R5-QMG = PUM1 PUF domain R5-QMG (Homo sapiens, UniProt Q14671 828-1176, C1007Q;R1008M;Q1011G)
Outline: as §1

**Q.** How did the binding signal (PUM1 PUF domain R1-GIR) turn out when “GGCUAGAACUAGUGGAUCCCCCGGCGCCCGGCGGCUCGAGCCCGGGUAAGUGUAAAUCGUCUGCAUGCCGCCGGGCGCCAUGCCUGCAGGUCGACUCUAGAAAACAUG” was run?
**A.** The binding signal was 4.44 log2 enrichment (interaction score).

**Q.** With “GGCUAGAACUAGUGGAUCCCCCGGCGCCCGGCGGCUCGAGCCCGGGUAAGUGUAAAUUGUCUGCAUGCCGCCGGGCGCCAUGCCUGCAGGUCGACUCUAGAAAACAUG” as the sequence, how does the binding signal (PUM1 PUF domain R1-GIR) read?
**A.** Its binding signal is 3.23 log2 enrichment (interaction score).

**Q.** What does the source list for “GGCUAGAACUAGUGGAUCCCCCGGCGCCCGGCGGCUCGAGCCCGGGUAAGUGUAAAUAGUCUGCAUGCCGCCGGGCGCCAUGCCUGCAGGUCGACUCUAGAAAACAUG”?
**A.** binding signal (PUM1 PUF domain R8-VWP): 1.71 log2 enrichment (interaction score); binding signal (PUM1 PUF domain R3-PWW): 2.43 log2 enrichment (interaction score); binding signal (PUM1 PUF domain R5-RKS): 0.56 log2 enrichment (interaction score)

**Q.** How did the binding signal (PUM1 PUF domain R8-VWP) turn out when “GGCUAGAACUAGUGGAUCCCCCGGCGCCCGGCGGCUCGAGCCCGGGUAAGCGUAAAUAGUCUGCAUGCCGCCGGGCGCCAUGCCUGCAGGUCGACUCUAGAAAACAUG” was run?
**A.** Its binding signal is 3.01 log2 enrichment (interaction score).

**Q.** With “GGCUAGAACUAGUGGAUCCCCCGGCGCCCGGCGGCUCGAGCCCGGGUAAGUGAAAAUAGUCUGCAUGCCGCCGGGCGCCAUGCCUGCAGGUCGACUCUAGAAAACAUG” as the sequence, how does the binding signal (PUM1 PUF domain R6-AFL) read?
**A.** The binding signal was 4.25 log2 enrichment (interaction score).

**Q.** Which binding signal (PUM1 PUF domain R5-QMG) does the source give for “GGCUAGAACUAGUGGAUCCCCCGGCGCCCGGCGGCUCGAGCCCGGGUAAGUGUGAAUAGUCUGCAUGCCGCCGGGCGCCAUGCCUGCAGGUCGACUCUAGAAAACAUG” here?
**A.** Its binding signal is 2.26 log2 enrichment (interaction score).

**Q.** How did the binding signal (PUM1 PUF domain R5-RKS) turn out when “GGCUAGAACUAGUGGAUCCCCCGGCGCCCGGCGGCUCGAGCCCGGGUAAGUGUCAAUAGUCUGCAUGCCGCCGGGCGCCAUGCCUGCAGGUCGACUCUAGAAAACAUG” was run?
**A.** Its binding signal is 3.2 log2 enrichment (interaction score).
